Assay results from PubChem BioAssay AID1463 (National Center for Advancing Translational Sciences (NCATS), 2008).
The campaign covered roughly 280,000 compounds. About 2,600 (0.93%) were called active. Roughly 8% stayed inconclusive and do not appear here. The full list was thinned out, with actives kept by preference. A number with no mark means an inactive call. Calls come from the whole dose curve; as a rule, active = well fitted curve in the direction sought with a large enough effect; inconclusive = small, poorly fitted or top-dose-only effect; inactive = flat fitted curve, though single readings scatter.

assay: Counterscreen qHTS for Inhibitors of Tau Fibril Formation, Fluorescence Polarization; details: tau K18 P301L (four-repeat tau fragment) Alexa594 fluorescence, heparin fibrillization; series mostly up to 57.7 µM; activity change, negative = decrease: at the top concentration; note: nearly all actives have a fitted effect of over 55% in size
Text: NIH Molecular Libraries Probe Production Network [MLPCN]
NIH Chemical Genomics Center [NCGC]
Assay Provider: Carlo Ballatore, University of Pennsylvania
The microtubule-associated protein tau is an abundant protein in the axons of neurons that stabilizes microtubules. With its ability to modulate microtubule dynamics, tau contributes directly or indirectly, to key structural and regulatory cellular functions. Particularly important is the influence tau exerts on axonal transport, which allows signaling molecules, trophic factors and other essential cellular constituents to travel along the axons. Under pathological conditions, tau becomes sequestered into insoluble aggregates called neurofibrillary tangles. This phenomenon is believed to have pathological consequences by promoting axonal transport deficits that ultimately lead to synaptic dysfunction and neuronal loss. To identify inhibitors of tau aggregation, a heparin-induced tau fibril formation assay was used that employed a recombinantly expressed fragment of tau, K18 (Q242-E372), bearing a P301L mutation (Gustke et al. 1994; Hong et al. 1998). […] Total fluorescence (555 nm excitation and 632 nm emission) was measured to identify fluorescent or absorbent compounds at this wavelength. Such compounds may be artifacts that interfere with the Alexa 594 Tau fluorescence polarization assay.
Gustke, N., B. Trinczek, et al. (1994). "Domains of tau protein and interactions with microtubules." Biochemistry 33(32): 9511-22.
Hong, M., V. Zhukareva, et al. (1998).
Li, W. and V. M. Lee (2006). "Characterization of two VQIXXK motifs for tau fibrillization in vitro." Biochemistry 45(51): 15692-701.
von Bergen, M., S. Barghorn, et al. (2001). "Mutations of tau protein in frontotemporal dementia promote aggregation of paired helical filaments by enhancing local beta-structure." J Biol Chem 276(51): 48165-74.
NCGC Assay Protocol Summary:
For screening, 2 uL/well human K18 P301L (15 uM unlabeled and 0.24 uM Alexa 594-labeled tau final concentrations) in reagent buffer (100 mM sodium acetate pH 7) was dispensed into black solid 1536-well plates (Grenier) using a solenoid-based dispenser. Following transfer of 23 nL compound or DMSO vehicle by a pin tool, 2 uL/well heparin (20 uM final concentration) in reagent buffer was added and the plate centrifuged 15 s at 1000 RPM. Plates were incubated 6 hr at 37 C and then 1 uL/well ThT (30 uM final concentration) was added. After a 1 hr ambient incubation, the plates were read by an Envision (Perkin Elmer) to monitor Alexa 594 FP (555 nm excitation and 632 nm emission).
Keywords: NIH Roadmap, MLPCN, MLI, MLSMR, NCGC, qHTS, tau, tauopathies, Alzheimer's disease, fibril, neurodegeneration, aggregation
% is set by controls: 0 for no effect and ±100 for the full control effect; potency is the fitted concentration of half-maximal effect; tags give direction and shape of the fitted curve or compound fluorescence and quenching.

Compound | activity change, negative = decrease [%] | Potency
COc1cccc(C(=O)Nc2ccc3nc4n(c(=O)c3c2)CCCCC4)c1 | -19.2 | 
Cc1cccc(NC(=O)c2cccc(C(F)(F)F)c2)c1 | -17.5 | 
COc1ccc(-c2csc(NC(=O)COC(=O)c3ccc(Br)o3)n2)cc1 | -17.9 | 
COc1ncnc2sc3c(c12)CCCC3 | 6.33 | 
Fc1ccc(-c2nn(-c3ccccc3Cl)c3c2cnc2ccccc23)cc1 | -24.1 | 
CCC(=O)Nc1cccc(C(=O)OCc2cc(=O)n3nc(CC)sc3n2)c1 | 1.65 | 
COc1cccc(N2CCN(C(=O)CCCCCn3c(=O)[nH]c4ccccc4c3=O)CC2)c1 | -25.4 | 
CN1CCN(C2(CNC(=O)COc3ccc(C(C)(C)C)cc3)CCCCC2)CC1 | -8.9 | 
Cc1ccccc1C(=O)Nc1nnc(S(=O)(=O)N(C)c2ccc(Cl)cc2)s1 | -20 | 
O=[N+]([O-])c1cc(S(=O)(=O)Nc2cccc(Cl)c2)ccc1N=Nc1c(O)[nH]c2ccccc12 |  | 14.1 µM [quencher] (active)
Nc1nc(SCc2ccccc2Cl)n[nH]1 | -6.77 | 
NS(=O)(=O)c1ccc(NC(=S)NC(=O)c2cccc(Br)c2)cc1 | -6.18 | 
N#C/C(=C/c1ccc(N2CCCCC2)o1)C(=O)NCCc1c[nH]c2ccccc12 |  | 15.8 µM [quencher] (active)
Cc1[nH]c2ccccc2c1CCN(Cc1cccs1)C(=S)NC(C)(C)C | -17.2 | 
COc1ccc(NC(=O)c2sc(N)nc2-c2ccccc2)cc1 | -10.4 | 
O=[N+]([O-])c1cc(Cl)cc(/C=N/NC(=S)Nc2cc(S(=O)(=O)N3CCOCC3)ccc2Cl)c1O |  | 8.91 µM [quencher] (active)
COc1cc(NS(=O)(=O)c2cccs2)cc(OC)c1 | -14.8 | 
CCOC(=O)c1c(C)oc2nc(C)nc(N3CCN(c4ccc(OC)cc4)CC3)c12 | -24.7 | 
O=C(CCN1C(=O)c2ccccc2C1=O)Nc1ccncc1 | 8.74 | 
Cc1cccc(Cn2c(CN3CCC(C(=O)NCc4ccccc4Cl)CC3)cc3ccccc32)c1 | -1.33 | 
COc1ccccc1-c1ccnc2[nH]n(-c3ccccc3)c(=O)c12 | -12.9 | 
Cc1nn(C)cc1/C=N/NC(=O)c1sc2ccccc2c1Cl | -17.1 | 
CCc1ccccc1NC(=O)N1CCN(C(=O)c2nsc3ccccc23)CC1 | -5.01 | 
Oc1ccc(/C=N/N(Cc2ccccc2)c2ccccc2)cc1 |  | 15.8 µM [quencher] (active)
O=C(Cc1ccc(Cl)cc1)NCC(c1cccs1)S(=O)(=O)c1ccc(Cl)cc1 (centres undefined) | -21.3 | 

Compound | activity change, negative = decrease [%] | Potency
CCOc1ccc(OCC)c(NC(=O)c2c(C)nn(-c3ccccc3)c2-n2cccc2)c1 | -22.7 | 
O=C(Nc1ccc2oc(-c3ccc4ccccc4c3)nc2c1)c1cccs1 | -27.6 | 
CCN(C(=O)CSc1nnc(C)n2c1cc1occc12)c1ccccc1 | -11.2 | 
CNC(=O)c1ccc2nc(NC(C)=O)sc2c1 | -4.01 | 
O=C(Nc1ccc(F)cc1F)c1ccc2c(=O)n3c(nc2c1)CCCCC3 | -19.9 | 
COc1ccccc1-c1c(C)nn2c(C)c(C(C)=O)cnc12 | 3.82 | 
CCOC(=O)c1ccc(NC(=O)CCS(=O)(=O)c2ccc(C)cc2)cc1 | -9.69 | 
COc1ccc(-c2csc(Nc3ccc(O)cc3)n2)cc1 |  | 11.2 µM [quencher] (active)
COc1ccc(/C=N\NC(=O)c2sc(N)nc2C)cc1OC | -14.1 | 
CC1(C)CC(=O)c2ccc(O)cc2O1 | 3.8 | 
Cc1ccccc1Nc1nn2c(=O)c3ccc(C(=O)NCCc4ccc(Cl)cc4)cc3nc2s1 | -23.6 | 
Cc1ccc(CSc2nc3cccnc3n2Cc2ccc(C(=O)NC3CC3)cc2)cc1 | 2.64 | 
CCOc1ccc(N(C)S(=O)(=O)c2cc(-c3cnc(C)o3)ccc2OC)cc1 | -16.6 | 
COc1cc(NC(=O)c2cncc(-c3ccc(C#N)cc3)c2)cc(C(=O)Nc2cccc(C(F)(F)F)c2)c1 | -13 | 
CN(c1ccc(OCC(=O)NC2=NCCS2)cc1)S(=O)(=O)c1ccc(F)cc1 | -15 | 
COc1ccc(NC(=O)c2ccc3nc(C(C)C)oc3c2)cc1OC | -10.9 | 
O=[N+]([O-])c1ccc(N2CCN(c3ccc(O)cc3)CC2)c(Cl)c1 |  | 14.1 µM [quencher] (active)
COc1ccc(N=C(C)c2sc3ccccc3c2O)cc1 | -23.8 | 
CCCCCCC(=O)Nc1nc(C)c(-c2csc(Nc3cccc(OC)c3)n2)s1 |  | 8.91 µM [quencher] (active)
CCc1ccc(NC(=O)c2cc(S(=O)(=O)NC3CCCCCC3)ccc2F)cc1 | -23.9 | 
CSc1ccc(CCNC(=O)c2cc(C)nc3c2c(C)nn3-c2cccc(F)c2)cc1 | -10.8 | 
O=[N+]([O-])c1ccc(N/N=C/c2ccccc2)cc1 |  | 8.91 µM [quencher] (active)
CCCN1CN=C(NS(=O)(=O)c2ccc(NC(C)=O)cc2)NC1 | -7.06 | 
Oc1ccc(/C=N/Nc2nc(-c3ccccc3F)nc3ccccc23)c(O)c1 |  | 5.01 µM [quencher] (active)
